A short description of test [1]: compound effects on lung adenocarcinoma cell viability – A549, calcein-AM fluorescence, 48 h, basal, profiling panel (AID 1162). Further: test concentration not given here. The conditions noted are these: higher = more signal.
Test [2] in a line: compound effects on differentiated 3T3-L1 adipocyte viability – cell-based, 3T3-L1 adipocytes, calcein-AM fluorescence, 48 h, basal, profiling panel (AID 1163). Further: test concentration not given here. The following applies: 3T3-L1 adipocytes viability, higher = more signal.
Test [3] is described as follows: compound effects on hepatocellular carcinoma cell viability – HepG2, calcein-AM fluorescence, 48 h, basal, profiling panel (AID 1164). Further: test concentration not given here. The following applies: higher = more signal.
Test [4] is described as follows: compound effects on multiple myeloma cell viability – MM1S, calcein-AM fluorescence, 48 h, basal, profiling panel (AID 1165). Further: test concentration not given here. The conditions noted are these: higher = more signal.
The nature of test [5]: calcein-AM signal in unstimulated myeloma cells – cell-based, calcein-AM fluorescence, 48 h, PK04 Diversity Set, profiling panel (AID 1166).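 Further: cells grown under basal conditions without added stimulus; test concentration not given here.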 The conditions noted are these: RPMI8226 myeloma viability, higher = more signal.
Test [6] can be described thus: JC-1 mitochondrial signal, unstimulated HepG2 cells – cell-based, JC-1 fluorescence, 24 h, 100 nL compound, profiling panel (AID 1167). Further: test concentration not given here. The conditions noted are these: HepG2 mitochondrial potential, higher = more signal.
Test [7] in a line: JC-1 mitochondrial signal, unstimulated adipocytes – cell-based, JC-1 fluorescence, 3T3-L1 adipocytes, 24 h, 100 nL compound, profiling panel (AID 1168). Further: test concentration not given here. The following applies: JC-1 mitochondrial fluorescence, higher = more signal, called active from +8 up or from −8 down.
Test [8] can be described thus: JC-1 mitochondrial signal, unstimulated myeloma cells – cell-based, JC-1 fluorescence, RPMI8226, 24 h, 100 nL compound, profiling panel (AID 1169). Further: test concentration not given here. The following applies: JC-1 mitochondrial potential fluorescence, higher = more signal.
Test [9] is described as follows: JC-1 mitochondrial signal, unstimulated MM1S myeloma – cell-based, JC-1 fluorescence, 24 h, 100 nL compound, profiling panel (AID 1170). Further: test concentration not given here. The following applies: MM1S mitochondrial potential, higher = more signal.
Test [10] can be described thus: resazurin metabolic signal in A549 cells – cell-based, resazurin fluorescence, 24 h, PK04 Diversity Set, profiling panel (AID 1171). Further: test concentration not given here. The following applies: A549 viability, higher = more signal, called active from +8 up or from −8 down. A general note: Resazurin is reduced to fluorescent resorufin, in cell work by metabolically active cells.
A short description of test [11]: resazurin metabolic signal in HepG2 cells – cell-based, resazurin fluorescence, 24 h, PK04 Diversity Set, profiling panel (AID 1172). Further: test concentration not given here. The following applies: HepG2 viability, higher = more signal.
The nature of test [12]: budding yeast growth changes without added modifier – OD600, strain BY4716, 24 h, basal condition, primary screen (AID 1173). The conditions noted are these: S. cerevisiae BY4716 growth, OD600, 24 h; higher = more signal, called active from +8 up or from −8 down.
The nature of test [13]: viability profiling in MM1S myeloma cells – cell-based, resazurin fluorescence, basal, 24 h, PK04 Diversity Set, profiling panel (AID 1174). Further: test concentration not given here. The following applies: higher = more signal, called active from +8 up or from −8 down.
The target in test [14] is Dihydroorotate dehydrogenase (quinone), mitochondrial (Plasmodium falciparum (isolate 3D7)) (UniProt Q08210). In words: inhibition of P. falciparum DHODH – biochemical, C-terminal His tag, absorbance 600 nm, primary screen (AID 1175).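 Further: recombinant parasite enzyme with a five histidine tag at its C terminus; test concentration not given here.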 The following applies: PfDHODH enzyme, DCIP absorbance 600 nm; higher = more signal, called active from +8 up or from −8 down.
Test [15] is described as follows: inhibition of PAO1 biofilm formation – strain PAO1, LB-PBS medium, absorbance 600 nm, primary screen (AID 1176). Further: test concentration not given here. The conditions noted are these: P. aeruginosa PAO1 growth/biofilm, A600, 12 h; higher = more signal.
The nature of test [16]: growth modulation of vineyard yeast isolate – strain RM11-1a, OD600, basal, 24 h, primary screen (AID 1177).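 Further: cultures grown under basal conditions with no added stressor; test concentration not given here.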 The conditions noted are these: S. cerevisiae RM11-1a growth, OD600, 24 h; higher = more signal, called active from +8 up or from −8 down.
The nature of test [17]: growth of efflux-deficient E. coli DRC39 – strain DRC39, OD650, 24 h, E. coli filamentation inducers, primary screen (AID 1178).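 Further: growth measured as culture turbidity by optical density at 650 nm; test concentration not given here.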 The conditions noted are these: E. coli DRC39 acrAB, higher = more signal, called active from +8 up or from −8 down.
Test [18] can be described thus: growth of efflux-deficient E. coli DRC39 – strain DRC39, OD650, 48 h, E. coli filamentation inducers, primary screen (AID 1179).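 Further: screen aims at cell division blockers that make cells filament.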 The conditions noted are these: E. coli DRC39 delta-acrAB growth, higher = more signal, called active from +8 up or from −8 down.
Test [19] can be described thus: viability profiling in RPMI8226 myeloma cells – cell-based, resazurin fluorescence, basal, 24 h, PK04 Diversity Set, profiling panel (AID 1180).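 Further: RPMI8826 multiple myeloma cell line at 5000 cells per well; test concentration not given here.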 The following applies: higher = more signal.
Test [20] addresses E3 ubiquitin-protein ligase XIAP (Homo sapiens) (UniProt P98170). In words: small molecules binding XIAP protein – biophysical, small-molecule microarray, fluorescence 635 nm, primary screen (AID 1181).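 Further: score merges 667 nm emission and signal to noise over triplicate slides.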 The conditions noted are these: higher = more signal.

Calls of active or inactive are those of the source. Unless noted, how the calls were made is not given here.

Sequence of Dihydroorotate dehydrogenase (quinone), mitochondrial (Plasmodium falciparum (isolate 3D7)) (Q08210 whole entry, looked up): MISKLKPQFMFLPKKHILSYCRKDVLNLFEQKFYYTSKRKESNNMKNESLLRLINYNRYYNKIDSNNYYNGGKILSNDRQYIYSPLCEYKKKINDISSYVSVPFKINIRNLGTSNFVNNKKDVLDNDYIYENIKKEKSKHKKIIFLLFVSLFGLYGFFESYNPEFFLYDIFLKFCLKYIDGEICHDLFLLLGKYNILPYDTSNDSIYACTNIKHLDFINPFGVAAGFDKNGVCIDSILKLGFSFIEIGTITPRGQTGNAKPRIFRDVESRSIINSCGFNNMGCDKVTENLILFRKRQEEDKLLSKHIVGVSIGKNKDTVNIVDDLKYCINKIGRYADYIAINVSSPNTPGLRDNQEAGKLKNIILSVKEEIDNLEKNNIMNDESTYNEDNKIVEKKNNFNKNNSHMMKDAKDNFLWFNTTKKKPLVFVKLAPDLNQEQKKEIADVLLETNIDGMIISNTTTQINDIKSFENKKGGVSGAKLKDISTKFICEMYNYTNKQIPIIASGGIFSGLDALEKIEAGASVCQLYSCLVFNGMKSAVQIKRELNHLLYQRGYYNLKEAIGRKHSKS
Sequence of E3 ubiquitin-protein ligase XIAP (Homo sapiens) (P98170 whole entry, looked up): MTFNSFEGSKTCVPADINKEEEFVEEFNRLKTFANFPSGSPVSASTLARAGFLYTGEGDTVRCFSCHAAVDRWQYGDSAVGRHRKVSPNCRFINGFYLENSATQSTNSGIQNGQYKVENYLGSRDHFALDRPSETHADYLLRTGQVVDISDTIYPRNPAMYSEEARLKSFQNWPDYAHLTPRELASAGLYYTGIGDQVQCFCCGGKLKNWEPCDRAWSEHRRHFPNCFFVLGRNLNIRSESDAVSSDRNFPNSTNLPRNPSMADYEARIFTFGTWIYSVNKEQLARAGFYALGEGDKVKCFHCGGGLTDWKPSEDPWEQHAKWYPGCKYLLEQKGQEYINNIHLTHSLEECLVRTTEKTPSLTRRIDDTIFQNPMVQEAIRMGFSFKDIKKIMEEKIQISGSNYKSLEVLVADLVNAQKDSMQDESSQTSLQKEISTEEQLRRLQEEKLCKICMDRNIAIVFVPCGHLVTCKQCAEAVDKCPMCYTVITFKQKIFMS

Turning to `CC1=C[C@@]2(CO)C(=O)[C@]3(CO3)[C@@H]1[C@H]1[C@]2(C)C=C(CO)C(=O)[C@]12CO2`, the z-score in test [1] was 0.23; in [2], 0.263; in test [3], -0.164; in test [4], -3.33; in test [5], -0.753; in [6], -0.38. In addition, the z-score in test [7] is -0.311 (inactive); in test [8], 0.249; in test [9], -2.11; in test [10], 0.474 (inactive); in [11], 0.693; in [12] it was -2.6 (inactive). Moreover, the z-score in [13] is -0.54 (inactive); in [15], -0.614 (inactive); in test [16], -0.813 (inactive); in [17], 0.477 (inactive); in [18] it was 0.655 (inactive); in [19], 0.483. The composite z-score in test [14] is -2.12 (inactive); in test [20], -0.227.

For the compound `CCCCN1CC=CC23O[C@@H]4/C=C\CCC(C)OC(=O)C4[C@H]2C(=O)N(C(CO)C(C)C)[C@@H]3C1=O` (stereo not given in full), the z-score in [1] was 0.0282; in test [2], -0.21; in [3], 0.519; in [4] it was 1.61; in test [5], -0.773; in [6] it was -0.403. Moreover, the z-score was -1.27 (inactive) in test [7]; 0.0795 in test [8]; -0.676 in test [9]; -0.0227 (inactive) in test [10]; 0.229 in test [11]; 0.844 (inactive) in test [12]. The z-score in [13] was 0.382 (inactive); in [15] it was 0.991 (inactive); in [16] it was 0.164 (inactive); in test [17], 0.375 (inactive); in test [18] it was 0.156 (inactive); in test [19], -0.0048. Also, the composite z-score in test [14] was -1.29 (inactive); in test [20], 0.48.

For the compound `O=C1O[C@@H](c2ccccc2)[C@@H](c2ccccc2)N2[C@@H](c3ccccc3OCCO)[C@]3(C(=O)Nc4ccc(C#CCCO)cc43)[C@@H](C(=O)N3CCCCCCC3)[C@H]12`, the z-score is 0.22 in test [1]; 0.251 in [2]; 0.717 in [3]; -1.68 in [4]; -4.14 in [5]; 0.548 in [6]. Also, the z-score in test [7] is 0.363 (inactive); in test [8], -1.11; in [9] it was -1.63; in test [10], -0.184 (inactive); in [11], 0.29; in test [12], 0.355 (inactive). Moreover, the z-score in [13] was -1.91 (inactive); in test [15], 1.26 (inactive); in [16], 0.753 (inactive); in [17], -0.291 (inactive); in [18] it was 0.321 (inactive); in test [19], -4.5. Besides, the composite z-score in test [14] is -0.452 (inactive); in [20], 2.45.

As to `O=C1OCC=C[C@H]2OC34C=CCN(Cc5ccccc5)C(=O)[C@H]3N(CCCCCCO)C(=O)[C@@H]4[C@@H]12` (stereo not given in full), the z-score in test [1] was 0.131; in [2], 0.98; in test [3], -0.246; in test [4] it was 1.62; in test [5] it was 0.659; in test [6] it was -0.1. Moreover, the z-score is -0.173 (inactive) in [7]; -0.822 in [8]; -0.566 in test [9]; 0.776 (inactive) in test [10]; 1.07 in test [11]; -0.296 (inactive) in [12]. Further, the z-score in test [13] is 1.59 (inactive); in test [15], 0.0683 (inactive); in test [16], -0.739 (inactive); in test [17], 0.693 (inactive); in test [18], 0.415 (inactive); in [19], 0.517. In addition, the values for the composite z-score in [14] and in test [20] were -1.65 (inactive) and 0.052, respectively.

With `CC(C)(C)OC(=O)CC[C@]1(C(=O)NCC(O)CO)N=C(c2ccc(OCCCO)cc2)O[C@H]1c1ccccc1` (stereo not given in full), the z-score was 0.156 in [1]; 0.833 in test [2]; 0.135 in [3]; 0.709 in test [4]; 0.0887 in test [5]; 0.52 in test [6]. The z-score in [7] was -0.24 (inactive); in [8], -0.963; in [9], 0.437; in test [10] it was 0.489 (inactive); in test [11], 0.309; in [12], -1.84 (inactive). The z-score in test [13] is 1.04 (inactive); in test [15], 0.882 (inactive); in test [16], -0.87 (inactive); in [17], 1.41 (inactive); in test [18] it was 0.419 (inactive); in test [19], 0.949. Moreover, the results for the composite z-score in [14] and in [20] were -1.89 (inactive) and -0.0203, respectively.

The values above are taken from PubChem BioAssay.
